# Laboratory results taken from PubChem BioAssay (Tox21).
# Where “and” joins values, the source holds several entries; their conditions need not be identical. Equal entries are not always repeated. Records with an inconclusive call do not appear. Values without a mark were called inactive. Calls of active or inactive are those of the source. The call rests on the fitted dose curve; in most records, active means well fitted activation curve with a large enough effect in the repeat runs; inconclusive means weak or mixed curves; inactive means flat fitted curve, though single readings scatter.
# Assay: A CellTox Green Cytotoxicity Assay to monitor cytotoxicity in HepG2 cells - 32 hour (AID 1224883); further: nearly all actives have a fitted effect of over 50% in size
# Conditions: CellTox Green fluorescence; series mostly up to 76.8 µM; cytotoxicity increase: at the top concentration
# In short: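 HepG2, 600 cells/well premixed w/ CellTox Green; 5 h settle, 37 C/5% CO2; pintool cpd add (DMSO); 37 C, 40 h; fluorescence read at 0, 8, 16, 24, 32, 40 h.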
# On the % scale 0 is the no-effect control and ±100 the full control effect; potency means the concentration at half of the fitted maximal effect.
Structure (SMILES),cytotoxicity increase [%],Potency
Cc1cc(Cl)ccc1O[C@H](C)C(=O)O,-10,–
CCCCCCCCCCCCCN1CC(C)OC(C)C1 (stereo not drawn),1.23,–
O=c1ssc(Cl)c1Cl,–,19.5 µM (active)
COP(=O)(CCC(=O)NCO)OC,-6.28,–
C=COCCCl,-8.91,–
CNC(C)Cc1ccc2c(c1)OCO2 (stereo not drawn),0.694,–
CCCSP(=O)(OCC)SCCC,-1.22,–
CCS(=O)(=O)c1cccnc1S(=O)(=O)NC(=O)Nc1nc(OC)cc(OC)n1,0.204,–
CCCCCCCCCCCCCCCC[N+](C)(C)C,–,21.1 µM (active) and 19 µM (active)
O=c1[nH]c2ccccc2n1C1CCN(CCCC(c2ccc(F)cc2)c2ccc(F)cc2)CC1,–,24.5 µM (active)
CCOP(=S)(OCC)SCS(=O)(=O)C(C)(C)C,-1.01,–
CC(=O)Nc1ccc2c(c1)Cc1ccccc1-2,-3.89,–

# Assay: A CellTox Green Cytotoxicity Assay to monitor cytotoxicity in HEK293 cells - 8 hour (AID 1224884); further: nearly all actives have a fitted effect of over 35% in size
# Conditions: CellTox Green fluorescence; series mostly up to 76.8 µM; cytotoxicity increase: at the top concentration
# In short: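 Read-out: fluorescence of a cell-impermeant cyanine dye staining DNA of dead cells, proportional to cytotoxicity. HEK293, 600 cells/well with reagent, compound (23 nL DMSO) added after 5 h; reads at 0, 8, 16, 24, 32, 40 h.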
Structure (SMILES),Potency,cytotoxicity increase
CCCCCCCCCCCCCCCCCCn1cc[n+](C)c1,24.4 µM (active),–
COC[C@H](C)N(C(=O)CCl)c1c(C)csc1C,–,10.4%
C[C@H]1CC[C@@H]2[C@@H](C)[C@H]3[C@H](C[C@H]4[C@@H]5CC=C6CC(O[C@@H]7O[C@H](CO)[C@H](O)[C@H](O[C@@H]8O[C@H](CO)[C@@H](O)[C@H](O)[C@H]8O)[C@H]7O[C@H]7O[C@@H](C)[C@H](O)[C@@H](O)[C@H]7O)CC[C@]6(C)[C@H]5CC[C@]34C)N2C1 (stereo partly drawn),12.7 µM (active),–
Cc1cc(C)cc(OP(=O)(Oc2cc(C)cc(C)c2)Oc2cc(C)cc(C)c2)c1,–,-0.737%
COP(N)(=S)OC,–,-7.35%
NNC(=O)c1ccccc1,–,-1.09%
CCN,–,2.99%
N#Cc1ccccc1N,–,-1.04%
CN(CCCC(O)c1cccnc1)N=O (stereo not drawn),–,-0.595%
S=C=Nc1cccc2ccccc12,–,-1.83%
O=C(CCCN1CCC2(CC1)C(=O)NCN2c1ccccc1)c1ccc(F)cc1,–,-8.61% [at 35.3 µM]
CC(C)(C)OO,–,-11.7%
ClCCN1CCOCC1,–,-12.1%
[Hg+2].[I-].[I-],49 µM (active),–
CC(O)C#N (stereo not drawn),–,2.23%
c1ccc(OCC2CO2)cc1 (stereo not drawn),–,-11.7%

Structure (SMILES),Potency,cytotoxicity increase
ClC1=C(Cl)[C@]2(Cl)[C@@H]3[C@@H]4C[C@@H]([C@H]5O[C@@H]45)[C@@H]3[C@@]1(Cl)C2(Cl)Cl,27.5 µM (active),–
CCOCCOC(C)=O,–,-0.565%
CCCCCCCCCCBr,–,-6.77%
Oc1ccc(I)cc1,–,9.73%
O=c1[nH]c2ccccc2n1CCCN1CCC(n2c(=O)[nH]c3cc(Cl)ccc32)CC1,–,3.47% [at 35.3 µM]
Cc1cc(Cl)ccc1O[C@H](C)C(=O)O,–,-13.8%
CCCCCCCCCCCCCN1CC(C)OC(C)C1 (stereo not drawn),–,6.34%
COP(=O)(CCC(=O)NCO)OC,–,-0.604%
C=COCCCl,–,0.837%
CNC(C)Cc1ccc2c(c1)OCO2 (stereo not drawn),–,7.87%
CCCSP(=O)(OCC)SCCC,–,-4.58%
CCS(=O)(=O)c1cccnc1S(=O)(=O)NC(=O)Nc1nc(OC)cc(OC)n1,–,-12.4%
CCCCCCCCCCCCCCCC[N+](C)(C)C,21.1 µM (active) and 49 µM (active),–
CCOP(=S)(OCC)SCS(=O)(=O)C(C)(C)C,–,3.5%
CC(=O)Nc1ccc2c(c1)Cc1ccccc1-2,–,-2.18%
